# Measurements as given in PubChem BioAssay (NCI).
# The panel holds about 83,000 compounds, 20% with a hit somewhere; the sample as a whole holds those more often.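 Testing used 96-well plates and a 48-hour single-concentration exposure. Example: -40 means 40% of the starting cells died.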 Values without a mark were called inactive. Calls of active or inactive are those of the source. Rule for the calls: active = growth percent below 10; inactive = the rest.
# Test system: MDA-MB-468 breast
# Test: NCI-60 one-dose screen, 48 h (100 = growth as untreated, 0 = no growth, -100 = all killed)
# Conditions: 10 µM unless noted
row,SMILES,growth
1,O=C(c1ccccc1)c1ccc(N2C(=O)C3C4c5ccccc5C(/C=C/C(=O)c5ccccn5)(c5ccccc54)C3C2=O)cc1 (stereo not given),21.9%
2,COc1cc(NC(=O)SC2=NCCS2)cc(OC)c1,93.3%
3,NC(=O)c1cc(-c2ccc3ncnc(N4CCc5cc(F)c(Cl)cc54)c3c2)cnc1N,-35.3% (active)
4,O=[N+]([O-])c1c(O)c(Cl)cc(Cl)c1Cl,91.2%
5,O=S(=O)(NCCCNc1nccc(-c2c(-c3cccc(O)c3)nc3occn23)n1)c1ccc(Br)cc1,96.3%
